Screens (PubChem)
IL-1B inflam inh: qHTS for Inhibitors of Inflammasome Signaling: IL-1-beta AlphaLISA Primary Screen; THP-1 LPS/ATP IL-1B secretion, AlphaLISA, 16 h; active compounds read low; activity change, % at 57.5 µM; hit rate 4.7% among 360,000; AID 743279, 2014; in the data active means activity change below about -50%; inconclusive means mostly about -30% to -49%; further: on the % scale 0 is the no-effect control and ±100 the full control effect
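Secreted IL-1B measured by AlphaLISA bead assay after 16 h compound exposure of THP-1 cells; compounds (final up to 57.5 uM) added 1 h before LPS (250 ng/mL) and ATP (1.25 mM) stimulation; lower signal means less secretion.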
DT40 TDP1 no CPT: qHTS for Inhibitors of human tyrosyl-DNA phosphodiesterase 1 (TDP1): qHTS in cells in absence of CPT; DT40 Tdp1-/- hTDP1 cells, no CPT, ATP luminescence, 48 h; Potency, µM (highest dose often 46.2 µM), without a hit: at the highest dose activity change, negative = growth inhibition, usual class: inhibitors; hit rate 15% among 420,000; AID 686978, 2013; further: potency means the concentration at half of the fitted maximal effect; on the % scale 0 is the no-effect control and ±100 the full control effect; nearly all actives have a fitted effect of over 55% in size
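Readout: luminescence from CellTiter-Glo after 30 min in the dark at RT. Cells: DT40 Tdp1-/- with stable hTDP1, 400/well. Exposure: compounds alone, ≥48 hr, 37 °C.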
DT40 TDP1 CPT: qHTS for Inhibitors of human tyrosyl-DNA phosphodiesterase 1 (TDP1): qHTS in cells in presence of CPT; chicken DT40 Tdp1-/-;hTDP1 cells + 20 nM CPT, ATP luminescence, 48 h; Potency, µM (titrated, usually from 46.2 µM), for the others: top-dose activity change, negative = growth inhibition, usual class: inhibitors; hit rate 12% among 420,000; AID 686979, 2013; further: potency means the concentration at half of the fitted maximal effect; on the % scale 0 is the no-effect control and ±100 the full control effect; nearly all actives have a fitted effect of over 55% in size
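Cell growth measured by CellTiter-Glo luminescence after a minimum 48 h, 37 C compound exposure with 20 nM CPT in Tdp1-knockout DT40 cells stably expressing hTDP1, seeded 400/well; qHTS titration format.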
HepG2 tox: qHTS for Inhibitors of TGF-b: Cytotox Counterscreen; HepG2 CAGA-GFP viability, ATP luminescence, 18 h; Potency, µM (series often up to 46.1 µM), inactives show top-dose activity change, negative = cytotoxicity, most hits filed as cytotoxic; hit rate 0.76% among 410,000; further: potency means the concentration at half of the fitted maximal effect
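HepG2 CAGA-GFP cells (1000/well, DMEM with 1% FBS) received compound, then TGF-beta at 500 pg/mL final, and were incubated 18 hours at 37 degrees C. Viability was read by CellTiter-Glo luminescence. Media-only wells were set as complete cell-killing and DMSO as no toxicity.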
TGFb SMAD3 inh: qHTS for Inhibitors of TGF-b. HepG2 CAGA-GFP TGF-b/SMAD3 reporter, GFP fluorescence, 18 h; TGF-beta stimulated, 500 pg/mL final. Potency, µM (titrated, usually from 46.1 µM), for the others: at the highest dose activity, negative = inhibition, actives largely listed as inhibitors. hit rate 1.2% among 410,000. AID 588855, 2011; further: potency means the concentration at half of the fitted maximal effect; on the % scale 0 is the no-effect control and ±100 the full control effect; nearly all actives have a fitted effect of over 65% in size
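HEPG2 CAGA-GFP cells (1000/well, DMEM with 1% FBS) were pre-incubated 2 h at 37 degrees C, given compound by pin tool, then stimulated with TGF-beta at 500 pg/mL final for 18 h before per-cell GFP fluorescence imaging.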
ASM inhibitor: Inhibitors of Secretory Acid Sphingomyelinase (S-ASM): qHTS; Sphingomyelin phosphodiesterase (Homo sapiens), P17405; placental ASM, HMU-PC fluorogenic substrate, 60 min; hit rate 0.006% among 340,000; Potency, µM (titrated, usually from 57.5 µM), for the others: at the highest dose activity change, negative = inhibition, hits mostly inhibitors; further: potency means the concentration at half of the fitted maximal effect
Target sequence (P17405 47-631 limits assumed): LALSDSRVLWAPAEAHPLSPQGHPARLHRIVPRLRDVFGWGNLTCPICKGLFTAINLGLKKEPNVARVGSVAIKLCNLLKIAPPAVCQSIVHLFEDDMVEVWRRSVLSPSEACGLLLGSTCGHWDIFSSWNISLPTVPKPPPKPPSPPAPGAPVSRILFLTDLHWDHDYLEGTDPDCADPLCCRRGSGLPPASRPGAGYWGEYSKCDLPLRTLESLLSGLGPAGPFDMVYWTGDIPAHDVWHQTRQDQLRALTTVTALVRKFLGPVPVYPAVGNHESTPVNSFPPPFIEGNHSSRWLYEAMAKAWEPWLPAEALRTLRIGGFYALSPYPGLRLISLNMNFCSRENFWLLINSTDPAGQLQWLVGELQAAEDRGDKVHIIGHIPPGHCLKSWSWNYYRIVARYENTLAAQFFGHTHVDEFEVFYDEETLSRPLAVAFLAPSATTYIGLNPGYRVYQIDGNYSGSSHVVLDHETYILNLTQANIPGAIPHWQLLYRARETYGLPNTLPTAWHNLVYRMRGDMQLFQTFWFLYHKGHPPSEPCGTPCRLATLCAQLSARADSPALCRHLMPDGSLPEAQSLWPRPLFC
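HMU-PC0 cleavage (9 uM final) by human placental ASM, 60 min at 37 °C following 10 min compound exposure at RT; stopped at pH 10, fluorescence Ex 386/Em 447 nm.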
* hit, by the source's call; i = inactive; ? = inconclusive; . = no result given; ! = repeats disagree; [ ] = dose if it differs, or a comment. Rows were chosen to be rich in hits. Some 19% of all compounds tested hit in one or more screens of this group. Unless noted, the call rests on the fitted dose curve; in most records, active means well fitted curve in the direction sought with a large enough effect; inconclusive means small, poorly fitted or top-dose-only effect, or another doubt; inactive means no such curve, though single readings can be large; an effect the other way counts as inactive or inconclusive.

SMILES	IL-1B inflam inh	DT40 TDP1 no CPT	DT40 TDP1 CPT	HepG2 tox	TGFb SMAD3 inh	ASM inhibitor
CC(Nc1nc(-c2cccnc2)nc2ccccc12)c1ccccc1 (stereo not given)	30.9	?	?	-47.5%	-0.8%	.
N=c1sccn1CC(=O)N1N=C(c2ccc(Cl)cc2)CC1c1ccco1 (stereo not given)	-26.6	23.1µM*	?	-22.8%	?	-1.0%
COc1ccccc1N1CCN(C(=O)C2CCN(S(=O)(=O)c3ccc(Cl)cc3)CC2)CC1	-18.4	20.6µM*	?	-0.9%	-24.0%	1.3%
CCCCCN1C(C(=O)c2ccccc2)=C(OC(=O)CC)c2ccccc2S1(=O)=O	.	5.17µM*	4.61µM*	11.2µM*	?	.
Cc1ccccc1-c1cc2nc(NCCOc3ccccc3Cl)n(C)c(=O)c2s1	-12.2	?	?	-42.7%	?	.
COc1ccc(-n2cc(-c3ccccc3)nc2SC)cc1	-19.8	1.0%	?	-32.2%	-5.5%	-3.9%
COc1ccc(Cc2n[nH]c(=S)n2C)cc1Br	-68.3*	-10.1%	0.9%	12.7%	-1.8%	3.3%
CCN1C(=O)CC(C(C)C)N(C2CCCC2)c2nc(Nc3ccc(C(=O)NC4CCN(C)CC4)cc3OC)ncc21 (stereo not given)	-73.8*	?	?	-90.5%	?	-12.6%
O=C(/C=C/c1cccs1)N1CCC2(CC1)Oc1ccc(Cl)cc1C(=O)C21CC(c2cccnc2)=NO1 (stereo not given)	-3.5	?	?	-14.9%	-14.9%	-2.2%
Cc1cccc(C)c1OCCn1c(C2CC(=O)N(Cc3ccc(F)cc3)C2)nc2ccccc21 (stereo not given)	.	18.4µM*	?	-56.7%	?	.
CCOc1ccc2nc(SCC(=O)NC(=O)NCc3ccco3)sc2c1	-4.4	25.9µM*	?	-40.0%	-17.6%	-4.1%
COc1cc(NC(=O)c2ccc(C)c(Cl)c2)ccc1NC(=O)c1cc2ccccc2o1	.	?	?	2.5%	-9.9%	.
Cc1cccc(Cn2c(SCc3ccc(C(=O)NCc4cccs4)cc3)nc3cccnc32)c1	.	14.6µM*	?	-17.2%	-27.9%	.
COc1cc(Nc2nc(SCc3ccccc3F)nc3ccccc23)cc(OC)c1	.	18.4µM*	?	-30.6%	?	.
Cc1cc(=O)n2nc(N3CCC(C(=O)Nc4ccc(C)c(Cl)c4)CC3)sc2n1	.	-21.4%	?	-11.8%	?	.
CCCOC(=O)c1ccc(NC(=O)CSC2=Nc3ccccc3C3CC=NN23)cc1 (stereo not given)	44.5	?	23.1µM*	18.0%	-1.1%	-27.4%
COc1ccc(C(CC(=O)Nc2cc(Cl)c(OC)cc2OC)N2Cc3ccccc3C2=O)cc1 (stereo not given)	.	?	?	-11.5%	-10.2%	.
CCCCC[C@H]1CN(C2CCCCC2)C(=O)[C@@H]1CC(=O)NCc1ccccc1	?	12.6µM*!	11.2µM*	15.8µM*!	11.2µM*	0.4%
CCCc1nc2ccc(C)cn2c1Cc1ccc(OC)cc1C	4.5	23.1µM*	13µM*	-30.4%	-1.8%	.
N#CCC(=O)N/N=C/c1ccc(Sc2nc3ccccc3s2)o1	10.9	-27.1%	0.8%	-20.8%	34.3%	-14.9%
COc1ccc(-c2ccc3c(c2)C2CC3CCN2C(=O)C(C)(C)C)cc1 (stereo not given)	-5.6	20.6µM*	?	-50.3%	-19.1%	-14.9%
COc1ccc(NC(=O)c2cc3c(=O)n(Cc4cccs4)ccc3nc2C)cc1	.	?	?	-14.2%	-22.4%	.
NC(=O)c1nsc(C(=O)N(c2ccccc2)C(C(=O)NC2CCCCC2)c2ccc(O)cc2)c1N (stereo not given)	3.8	?	4.2%	-9.1%	-19.1%	221.4%
COc1cc(NCc2ccc3nc(N)nc(N)c3c2C)cc(OC)c1OC	.	0.119µM*	0.376µM*	.	.	.
Cc1cccc2c(/C=C/c3ccc(N(C)C)cc3)ccnc12	.	?	?	-11.9%	16.2%	.
SMILES	IL-1B inflam inh	DT40 TDP1 no CPT	DT40 TDP1 CPT	HepG2 tox	TGFb SMAD3 inh	ASM inhibitor
CCN1CCN(c2ccc(NC(=O)c3ccc4c(c3)[nH]c(=O)n4Cc3ccc(F)cc3)cc2)CC1	29.2	29.1µM*	18.4µM*	-19.6%	-29.2%	-1.8%
Cc1c(O)ccc(C(=O)CN2CCN(c3ccccc3F)CC2)c1O	11.9	23.1µM*	?	-21.0%	-17.0%	0.4%
CCCc1nnc(NC(=O)CCCN2C(=O)c3ccccc3C2=O)s1	19.0	?	?	-6.3%	8.5%	2.1%
O=C(c1ccc2c(c1)N(Cc1ccccc1)C(=O)c1ccccc1S2=O)N1CCC(Cc2ccccc2)CC1 (stereo not given)	.	6.51µM*	6.51µM*	-24.8%	?	.
Cc1nc2nc(NC(=O)C(C)(C)C)[nH]n2c(=O)c1Cc1ccccc1	.	-2.0%	0.0%	-11.1%	6.1%	.
CCNC(=O)CON=C1c2ccccc2-c2ccccc21	-7.9	?	?	6.6%	-15.7%	-10.0%
COc1ccccc1N1CCN(C(=O)C2CCN(S(=O)(=O)c3ccc4c(c3)CC(C)N4C(C)=O)CC2)CC1 (stereo not given)	21.8	11.6µM*	?	-3.7%	-1.3%	0.4%
COc1cccc(Cn2c(=O)n(CC3CCC(C(=O)NC(C)C)CC3)c(=O)c3sccc32)c1 (stereo not given)	.	3.4%	-9.9%	5.4%	-17.6%	.
CNC(=O)OCc1snc(-c2ccccc2)c1COC(=O)NC	6.8	-7.4%	0.1%	6.0%	13.4%	.
O=C(Nc1cccc(-c2ccc3nncn3n2)c1)c1ccco1	23.1	?	?	4.9%	-1.0%	-0.9%
O=C(NCCc1c[nH]c2ccccc12)c1ccc(F)cc1F	-8.7	?	?	0.8%	1.3%	-0.6%
CC(C)CCN(C(=S)Nc1cccc(F)c1)C(C)c1cccs1 (stereo not given)	-2.4	0.8%	?	0.2%	?	-3.0%
O=C(Nc1cccc(-c2cn3ccccc3n2)c1)c1ccccc1	-68.4*	?	?	-1.0%	1.1%	1.5%
Cc1ccc(C(=O)CSc2nnc3c4ccccc4nc(C(C)(C)C)n23)cc1	-13.0	11.6µM*	?	-7.3%	-0.2%	-1.2%
